From the supplement of paper PMC3545927 come the findings set out here.

This is one part of the list. The hit rate among all sequences tested is not known here.

In the assay the target is furin, P09958. Put plainly: furin cleavage Z-score vs untreated control; higher = more cleavage, active = 3.5 or more, inactive = 1 or less, 8 variable residues between constant flanks. In short, it runs like this: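 Reactions of 0.01 ml ran for 7.5, 15 or 30 min in 50 mM HEPES pH 7.5 with CaCl2 and NaCl, at 1:10 enzyme:substrate. In them, purified furin acted on bead-held 8-mer peptides fused to a cDNA oligonucleotide. The cleavage Z-score was obtained by lowess-adjusting log sequencing counts of released DNA against furin-free reactions and scaling by median absolute deviation.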
furin, P09958, sequence (P09958 whole entry, the tested form may be a part): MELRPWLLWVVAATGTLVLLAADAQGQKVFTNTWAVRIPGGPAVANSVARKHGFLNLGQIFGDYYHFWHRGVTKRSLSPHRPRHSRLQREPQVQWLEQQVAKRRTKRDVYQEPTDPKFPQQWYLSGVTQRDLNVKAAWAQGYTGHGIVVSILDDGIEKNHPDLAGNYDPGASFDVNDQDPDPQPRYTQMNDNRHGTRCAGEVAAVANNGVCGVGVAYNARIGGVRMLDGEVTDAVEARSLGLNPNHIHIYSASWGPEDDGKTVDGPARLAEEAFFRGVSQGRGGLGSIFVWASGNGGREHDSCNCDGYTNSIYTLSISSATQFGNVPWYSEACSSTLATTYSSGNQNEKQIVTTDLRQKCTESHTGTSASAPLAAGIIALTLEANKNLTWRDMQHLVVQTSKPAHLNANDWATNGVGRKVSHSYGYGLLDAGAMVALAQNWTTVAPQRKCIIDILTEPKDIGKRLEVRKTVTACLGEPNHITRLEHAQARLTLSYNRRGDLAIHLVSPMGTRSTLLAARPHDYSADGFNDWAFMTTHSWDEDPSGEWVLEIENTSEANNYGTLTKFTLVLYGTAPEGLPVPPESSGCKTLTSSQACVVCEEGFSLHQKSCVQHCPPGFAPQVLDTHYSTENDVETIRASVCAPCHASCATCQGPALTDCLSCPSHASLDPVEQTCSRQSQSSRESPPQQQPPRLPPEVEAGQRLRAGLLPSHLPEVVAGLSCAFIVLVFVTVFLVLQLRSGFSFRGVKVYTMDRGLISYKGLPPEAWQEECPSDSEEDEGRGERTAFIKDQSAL

Turning to CAPLLREEVSAGNASASA [HC1230], the “furin cleavage Z-score” value is 0.0348 (inactive) (7.5 min), -0.15 (inactive) (15 min) and -1.63 (inactive) (30 min).

Turning to CATTPCSQSWAGNASASA [HC1902], the “furin cleavage Z-score” value is, setting by setting: (7.5 min) -0.685 (inactive); (15 min) -1.5 (inactive); (30 min) -0.222 (inactive).

On to CATTGCSGSWAGNASASA [HC1876], for which the “furin cleavage Z-score” value (7.5 min) was -1.5 (inactive), the “furin cleavage Z-score” value (15 min) was -0.493 (inactive) and the “furin cleavage Z-score” value (30 min) was 0.42 (inactive).

In the case of CAKDSRQKRSAGNASASA [FS-670], the “furin cleavage Z-score” value is 10.3 (active) (7.5 min), 10.5 (active) (15 min) and 7.97 (active) (30 min).

As to CAQPSRQKRSAGNASASA [FS-480], the “furin cleavage Z-score” value was 11.2 (active) (7.5 min), 11.3 (active) (15 min) and 7.7 (active) (30 min).

Take CASPSGQKRSAGNASASA [FS-723]: the “furin cleavage Z-score” value was 0.144 (inactive) (7.5 min), 0.828 (inactive) (15 min) and 0.312 (inactive) (30 min).

As to CAHFSRQKRSAGNASASA [FS-535], the “furin cleavage Z-score” value is 8.68 (active) (7.5 min), 10.7 (active) (15 min) and 8.57 (active) (30 min).

Consider CAVVCCRMSYAGNASASA [HC110], for which the “furin cleavage Z-score” value is, setting by setting: (7.5 min) 0.397 (inactive); (15 min) 0.763 (inactive); (30 min) 0.409 (inactive).

Consider CAVVCCSMSHAGNASASA [HC2095], for which the “furin cleavage Z-score” value runs as follows: (7.5 min) -0.191 (inactive); (15 min) 0.171 (inactive); (30 min) 0.0466 (inactive).

In the case of CAARLVVLATAGNASASA [HC831], the “furin cleavage Z-score” value is -1.24 (inactive) (7.5 min), -1.13 (inactive) (15 min) and -0.8 (inactive) (30 min).

For CARHHRFPRAAGNASASA [FS-1063], the “furin cleavage Z-score” value by setting is: (7.5 min) 12.2 (active); (15 min) 10.7 (active); (30 min) 8.91 (active).

On to CAMASRFPRAAGNASASA [FS-690], for which the “furin cleavage Z-score” value is 11.5 (active) (7.5 min), 11.7 (active) (15 min) and 9.44 (active) (30 min).

For CARHHRGRGGAGNASASA [FS-2022], the “furin cleavage Z-score” value was -0.128 (inactive) (7.5 min), 0.955 (inactive) (15 min) and -0.479 (inactive) (30 min).

CAKSKKTPMGAGNASASA [HC1475]: the “furin cleavage Z-score” value is 1.44 (7.5 min), 0.854 (inactive) (15 min) and -0.61 (inactive) (30 min).

On to CAEVVTSTWRAGNASASA [HC2253], for which the “furin cleavage Z-score” value (7.5 min) was 0.989 (inactive), the “furin cleavage Z-score” value (15 min) was 0.48 (inactive) and the “furin cleavage Z-score” value (30 min) is 1.66.

Regarding CATTPASGSWAGNASASA [HC41], the “furin cleavage Z-score” value is -0.916 (inactive) (7.5 min), -1.61 (inactive) (15 min) and -1.23 (inactive) (30 min).

For the sequence CADDMEECSQAGNASASA [HC1811], the “furin cleavage Z-score” value is, setting by setting: (7.5 min) 0.222 (inactive); (15 min) -0.945 (inactive); (30 min) -0.707 (inactive).

Consider CARRRRQAERAGNASASA [FS-2793], for which the “furin cleavage Z-score” value by setting is: (7.5 min) 10.1 (active); (15 min) 11.9 (active); (30 min) 8.27 (active).

Consider CARRRRDATRAGNASASA [FS-1970], for which the “furin cleavage Z-score” value runs as follows: (7.5 min) 13.2 (active); (15 min) 14.6 (active); (30 min) 10 (active).

Take CARRRRKKARAGNASASA [FS-2790]: the “furin cleavage Z-score” value was 1.33 (7.5 min), 1.06 (15 min) and 0.0674 (inactive) (30 min).

CANAVAYYRGAGNASASA [HC867]: the “furin cleavage Z-score” value (7.5 min) is -0.298 (inactive), the “furin cleavage Z-score” value (15 min) was 0.148 (inactive) and the “furin cleavage Z-score” value (30 min) is 1.73.

For CARVRRNKRSAGNASASA [FS-1275], the “furin cleavage Z-score” value reads like this: (7.5 min) 11.3 (active); (15 min) 10.9 (active); (30 min) 9.58 (active).

As to CAGPVRLKKKAGNASASA [FS-1527], the “furin cleavage Z-score” value is, setting by setting: (7.5 min) -0.8 (inactive); (15 min) -1.68 (inactive); (30 min) -0.907 (inactive).

As to CARVRKSLKKAGNASASA [FS-2534], the “furin cleavage Z-score” value is 0.916 (inactive) (7.5 min), 3.69 (active) (15 min) and 5.83 (active) (30 min).

With CAKRERNKRSAGNASASA [FS-1637], the “furin cleavage Z-score” value was 12.5 (active) (7.5 min), 14.4 (active) (15 min) and 10.7 (active) (30 min).

Turning to CARVRRNAKKAGNASASA [FS-1978], the “furin cleavage Z-score” value is, setting by setting: (7.5 min) 6.72 (active); (15 min) 5.97 (active); (30 min) 7.62 (active).

As to CARRRKSLKTAGNASASA [FS-2783], the “furin cleavage Z-score” value (7.5 min) is 0.0718 (inactive), the “furin cleavage Z-score” value (15 min) was determined as 1.16 and the “furin cleavage Z-score” value (30 min) worked out at 2.47.

CARVRKSKGKAGNASASA [FS-1802]: the “furin cleavage Z-score” value (7.5 min) is 0.157 (inactive), the “furin cleavage Z-score” value (15 min) is -1.05 (inactive) and the “furin cleavage Z-score” value (30 min) was 0.116 (inactive).
